# Assay results as given in PubChem BioAssay (Tox21).
# Values without a mark were called inactive. Records with an inconclusive call do not appear. Entries that show only a call come without a potency. Active and inactive are the calls of the source. The call rests on the fitted dose curve; in most records, active means well fitted curve in the direction sought with a large enough effect in the repeat runs; inconclusive means weak or mixed curves; inactive means no such curve, though single readings can be large; an effect the other way counts as inactive or inconclusive.
# Tests used:
# [1] = A CellTox Green Cytotoxicity Assay to monitor cytotoxicity in HEK293 cells - 40 hour (AID 1224871); further: nearly all actives have a fitted effect of over 45% in size; further: potency means the concentration at half of the fitted maximal effect
# In short: (§1)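 HEK293 cells, 600/well, were preincubated 5 hours and then exposed to compounds at 37 C for up to 40 hours. A cell-impermeant cyanine dye staining dead-cell DNA was read by fluorescence at 0, 8, 16, 24, 32 and 40 h time points.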
# [2] = qHTS RealTime-Glo MT Cell Viability Assay in HepG2 cells - 8 hour (AID 1224873); further: nearly all actives have a fitted effect of over 55% in size
# In short: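 HepG2 cells mixed with RealTime-Glo MT reagents (NanoLuc plus cell-permeant prosubstrate) were seeded at 600 cells/well, incubated 5 h at 37 C/5% CO2, then pinned with compounds in DMSO; nonlytic luminescence tracked viability during 40 h treatment.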
# [3] = qHTS RealTime-Glo MT Cell Viability Assay in HEK293 cells - 40 hour (AID 1224874); settings: RealTime-Glo luminescence; max response: stronger effect = lower value; further: nearly all actives have a fitted effect of over 50% in size; further: potency means the concentration at half of the fitted maximal effect
# In short: (§2)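 600 cells/well were plated with the nonlytic NanoLuc/prosubstrate reagent, pre-incubated 5 h, then given 23 nL of compound in DMSO. Incubation at 37 C for 40 h, with luminescence from viable-cell-reduced substrate read repeatedly from 0 h.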
# [4] = A CellTox Green Cytotoxicity Assay to monitor cytotoxicity in HEK293 cells - 24 hour (AID 1224875); further: nearly all actives have a fitted effect of over 45% in size; further: potency means the concentration at half of the fitted maximal effect
# In short: as §1
# [5] = A CellTox Green Cytotoxicity Assay to monitor cytotoxicity in HepG2 cells - 16 hour (AID 1224876); further: nearly all actives have a fitted effect of over 45% in size
# In short: (§3)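 HepG2 cells, 600/well, preincubated 5 h with CellTox Green dye, then exposed to Tox21 compounds in DMSO at 37 C for up to 40 h. Dead-cell DNA fluorescence read at the indicated time point.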
# [6] = qHTS RealTime-Glo MT Cell Viability Assay in HepG2 cells - 32 hour (AID 1224877); further: nearly all actives have a fitted effect of over 55% in size
# In short: (§4)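 HepG2 cells (600/well) were dispensed with RealTime-Glo reagents, incubated 5 h at 37 °C, then treated with compounds in DMSO for up to 40 h. Nonlytic NanoLuc luminescence reflecting viable cells was read at each stated time point.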
# [7] = A CellTox Green Cytotoxicity Assay to monitor cytotoxicity in HepG2 cells - 24 hour (AID 1224878); further: nearly all actives have a fitted effect of over 45% in size; further: potency means the concentration at half of the fitted maximal effect
# In short: as §3
# [8] = A CellTox Green Cytotoxicity Assay to monitor cytotoxicity in HepG2 cells - 40 hour (AID 1224879); further: nearly all actives have a fitted effect of over 40% in size; further: potency means the concentration at half of the fitted maximal effect
# In short: as §3
# [9] = qHTS RealTime-Glo MT Cell Viability Assay in HEK293 cells - 0 hour (AID 1224880)
# In short: as §2
# [10] = A CellTox Green Cytotoxicity Assay to monitor cytotoxicity in HEK293 cells - 32 hour (AID 1224881); further: nearly all actives have a fitted effect of over 40% in size; further: potency means the concentration at half of the fitted maximal effect
# In short: as §1
# [11] = A CellTox Green Cytotoxicity Assay to monitor cytotoxicity in HepG2 cells - 0 hour (AID 1224882); further: nearly all actives have a fitted effect of over 35% in size
# In short: as §3
# [12] = A CellTox Green Cytotoxicity Assay to monitor cytotoxicity in HepG2 cells - 32 hour (AID 1224883); further: nearly all actives have a fitted effect of over 50% in size; further: potency means the concentration at half of the fitted maximal effect
# In short: as §3
# [13] = A CellTox Green Cytotoxicity Assay to monitor cytotoxicity in HEK293 cells - 8 hour (AID 1224884); further: nearly all actives have a fitted effect of over 35% in size
# In short: as §1
# [14] = qHTS RealTime-Glo MT Cell Viability Assay in HepG2 cells - 16 hour (AID 1224885); further: nearly all actives have a fitted effect of over 50% in size
# In short: as §4
# [15] = qHTS RealTime-Glo MT Cell Viability Assay in HEK293 cells - 24 hour (AID 1224886); further: nearly all actives have a fitted effect of over 50% in size; further: potency means the concentration at half of the fitted maximal effect
# In short: (§5)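 HEK293 cells seeded with NanoLuc/prosubstrate reagent, rested 5 h at 37 C, then dosed and kept at 37 C up to 40 h. Nonlytic real-time luminescence from viable cells read at 0, 8, 16, 24, 32 and 40 h.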
# [16] = qHTS RealTime-Glo MT Cell Viability Assay in HEK293 cells - 8 hour (AID 1224887)
# In short: as §2
# [17] = A CellTox Green Cytotoxicity Assay to monitor cytotoxicity in HEK293 cells - 16 hour (AID 1224888); further: nearly all actives have a fitted effect of over 35% in size
# In short: as §1
# [18] = qHTS RealTime-Glo MT Cell Viability Assay in HepG2 cells - 0 hour (AID 1224889); further: nearly all actives have a fitted effect of over 50% in size
# In short: as §4
# [19] = A CellTox Green Cytotoxicity Assay to monitor cytotoxicity in HepG2 cells - 8 hour (AID 1224890); further: nearly all actives have a fitted effect of over 45% in size
# In short: as §3
# [20] = qHTS RealTime-Glo MT Cell Viability Assay in HEK293 cells - 16 hour (AID 1224872)
# In short: as §5
smiles,measurement,setting,value
CCCCCCBr,Potency,[1],inactive
same,Potency,[2],inactive
same,max response,[3],13.7%
same,Potency,[4],inactive
same,Potency,[5],inactive
same,Potency,[6],inactive
same,Potency,[7],inactive
same,Potency,[8],inactive
same,outcome,[9],inactive
same,Potency,[10],inactive
same,outcome,[11],inactive
same,Potency,[12],inactive
same,Potency,[13],inactive
same,Potency,[14],inactive
same,Potency,[15],inactive
same,Potency,[16],inactive
same,Potency,[17],inactive
same,Potency,[18],inactive
same,Potency,[19],inactive
COP(=S)(OC)Oc1ccc(S(N)(=O)=O)cc1,Potency,[1],inactive
same,Potency,[20],inactive
same,max response,[3],-1.36%
same,Potency,[4],inactive
same,Potency,[5],inactive
same,Potency,[6],inactive
same,Potency,[7],inactive
same,Potency,[8],inactive
same,outcome,[9],inactive
same,Potency,[10],inactive
same,outcome,[11],inactive
same,Potency,[12],inactive
same,Potency,[15],inactive
same,Potency,[16],inactive
same,Potency,[17],inactive
same,Potency,[19],inactive
CCN(CC)CCOC(=O)C(C)(c1ccccc1)c1ccccc1,Potency,[1],inactive
same,Potency,[20],inactive
same,Potency,[2],inactive
same,Potency,[4],inactive
same,Potency,[5],inactive
same,Potency,[6],inactive
same,Potency,[8],inactive
same,outcome,[9],inactive
same,Potency,[10],inactive
same,Potency,[13],inactive
same,Potency,[14],inactive
same,Potency,[15],inactive
same,Potency,[16],inactive
same,Potency,[17],inactive
same,Potency,[18],inactive
same,Potency,[19],inactive
ClC(Br)Br,Potency,[1],inactive
same,Potency,[2],inactive
same,max response,[3],9.83%
same,Potency,[4],inactive
same,Potency,[5],inactive
same,Potency,[6],inactive
same,Potency,[7],inactive
same,Potency,[8],inactive
same,outcome,[11],inactive
same,Potency,[12],inactive
same,Potency,[13],inactive
same,Potency,[16],inactive
same,Potency,[17],inactive
same,Potency,[18],inactive
same,Potency,[19],inactive
O=C(N[C@H]1CN2CCC1CC2)c1cc2ccoc2cn1,Potency,[1],inactive
same,Potency,[2],inactive
same,max response,[3],8.57%
same,Potency,[4],inactive
same,Potency,[5],inactive
same,Potency,[6],inactive
same,outcome,[9],inactive
same,Potency,[10],inactive
same,outcome,[11],inactive
same,Potency,[13],inactive
same,Potency,[14],inactive
same,Potency,[15],inactive
same,Potency,[16],inactive
same,Potency,[17],inactive
same,Potency,[18],inactive
same,Potency,[19],inactive
CCOC(=O)C1(c2ccccc2)CCN(CCc2ccc(N)cc2)CC1,Potency,[1],inactive
same,Potency,[2],inactive
same,max response,[3],-22.8%
same,Potency,[4],inactive
same,Potency,[5],inactive
same,Potency,[6],inactive
same,Potency,[7],inactive
same,Potency,[8],inactive
same,outcome,[9],inactive
same,outcome,[11],inactive
same,Potency,[12],inactive
same,Potency,[13],inactive
same,Potency,[14],inactive
same,Potency,[16],inactive
same,Potency,[17],inactive
same,Potency,[18],inactive
same,Potency,[19],inactive
c1cc[c]([Hg][c]2ccccc2)cc1,Potency,[1],34.7 µM (active)
same,Potency,[2],inactive
same,Potency,[3],24.5 µM (active)
same,Potency,[4],43.6 µM (active)
same,Potency,[5],inactive
same,Potency,[6],inactive
same,Potency,[7],43.6 µM (active)
same,Potency,[8],49 µM (active)
same,outcome,[9],inactive
same,Potency,[10],38.9 µM (active)
same,outcome,[11],inactive
same,Potency,[12],49 µM (active)
same,Potency,[13],inactive
same,Potency,[14],inactive
same,Potency,[15],34.7 µM (active)
same,Potency,[17],inactive
same,Potency,[18],inactive
same,Potency,[19],inactive
COC(=O)C(C)Oc1ccc(Oc2ccc(Cl)cc2Cl)cc1 (configuration not stated),Potency,[1],inactive
same,Potency,[2],inactive
same,max response,[3],-8.07%
same,Potency,[4],inactive
same,Potency,[5],inactive
same,Potency,[6],inactive
same,Potency,[7],inactive
same,Potency,[8],inactive
same,Potency,[10],inactive
same,outcome,[11],inactive
same,Potency,[12],inactive
same,Potency,[13],inactive
same,Potency,[14],inactive
same,Potency,[16],inactive
same,Potency,[17],inactive
same,Potency,[18],inactive
same,Potency,[19],inactive
CN1C[C@@H](NS(=O)(=O)N(C)C)C[C@@H]2c3cccc4c3c(cn4C)C[C@H]21,Potency,[1],inactive
same,Potency,[2],inactive
same,max response,[3],-20.7%
same,Potency,[4],inactive
same,Potency,[5],inactive
same,Potency,[6],inactive
same,Potency,[7],inactive
same,Potency,[8],inactive
same,outcome,[9],inactive
same,outcome,[11],inactive
same,Potency,[12],inactive
same,Potency,[13],inactive
same,Potency,[14],inactive
same,Potency,[15],inactive
same,Potency,[16],inactive
same,Potency,[17],inactive
same,Potency,[18],inactive
same,Potency,[19],inactive
CCOC(=O)NC(=S)Nc1ccccc1NC(=S)NC(=O)OCC,Potency,[1],inactive
same,Potency,[20],inactive
same,Potency,[2],inactive
same,Potency,[4],inactive
same,Potency,[5],inactive
same,Potency,[6],inactive
same,Potency,[7],inactive
same,outcome,[9],inactive
same,outcome,[11],inactive
same,Potency,[12],inactive
same,Potency,[13],inactive
same,Potency,[14],inactive
same,Potency,[16],inactive
same,Potency,[17],inactive
same,Potency,[18],inactive
same,Potency,[19],inactive
c1cc2c(c(N3CCNCC3)c1)OCCO2,Potency,[1],inactive
same,Potency,[2],inactive
same,max response,[3],-2.14%
same,Potency,[4],inactive
same,Potency,[5],inactive
same,Potency,[6],inactive
same,Potency,[7],inactive
same,Potency,[8],inactive
same,Potency,[10],inactive
same,outcome,[11],inactive
same,Potency,[12],inactive
same,Potency,[13],inactive
same,Potency,[14],inactive
same,Potency,[15],inactive
same,Potency,[16],inactive
same,Potency,[17],inactive
same,Potency,[18],inactive
same,Potency,[19],inactive
CCOP(=O)(N=C1SCCS1)OCC,Potency,[1],inactive
same,Potency,[2],inactive
same,max response,[3],21.4%
same,Potency,[4],inactive
same,Potency,[5],inactive
same,Potency,[6],inactive
same,Potency,[7],inactive
same,Potency,[8],inactive
same,outcome,[9],inactive
same,Potency,[10],inactive
same,outcome,[11],inactive
same,Potency,[12],inactive
same,Potency,[16],inactive
same,Potency,[17],inactive
same,Potency,[18],inactive
same,Potency,[19],inactive
Cc1nc(N)nc(N)n1,Potency,[1],inactive
same,Potency,[2],inactive
same,max response,[3],-3.78%
same,Potency,[4],inactive
same,Potency,[5],inactive
same,Potency,[6],inactive
same,Potency,[7],inactive
same,Potency,[8],inactive
same,outcome,[9],inactive
same,outcome,[11],inactive
same,Potency,[12],inactive
same,Potency,[13],inactive
same,Potency,[14],inactive
same,Potency,[15],inactive
same,Potency,[16],inactive
same,Potency,[17],inactive
same,Potency,[18],inactive
same,Potency,[19],inactive
CCCSC(=O)N(CCC)CCC,Potency,[1],inactive
same,Potency,[2],inactive
same,max response,[3],7.77%
same,Potency,[4],inactive
same,Potency,[5],inactive
same,Potency,[6],inactive
same,Potency,[7],inactive
same,Potency,[8],inactive
same,outcome,[9],inactive
same,Potency,[10],inactive
same,outcome,[11],inactive
same,Potency,[12],inactive
same,Potency,[13],inactive
same,Potency,[14],inactive
same,Potency,[15],inactive
same,Potency,[16],inactive
same,Potency,[17],inactive
same,Potency,[18],inactive
same,Potency,[19],inactive
COc1cc(OC)nc(Sc2cccc(Cl)c2C(=O)O)n1,Potency,[1],inactive
same,Potency,[2],inactive
same,max response,[3],16.2%
same,Potency,[4],inactive
same,Potency,[5],inactive
same,Potency,[6],inactive
same,Potency,[7],inactive
same,Potency,[8],inactive
same,outcome,[9],inactive
same,outcome,[11],inactive
same,Potency,[12],inactive
same,Potency,[13],inactive
same,Potency,[14],inactive
same,Potency,[15],inactive
same,Potency,[16],inactive
same,Potency,[17],inactive
same,Potency,[18],inactive
same,Potency,[19],inactive
